# Cruzain noTriton = qHTS Assay for Promiscuous and Specific Inhibitors of Cruzain (without detergent) | AID 1476, 2009 | purified cruzain, Z-FR-AMC fluorescence, no detergent | hit rate 2.3% among 200,000 | Potency, µM, actives largely listed as inhibitors; note: nearly all actives have a fitted effect of over 40% in size
# Target sequence (P25779 123-467 limits assumed): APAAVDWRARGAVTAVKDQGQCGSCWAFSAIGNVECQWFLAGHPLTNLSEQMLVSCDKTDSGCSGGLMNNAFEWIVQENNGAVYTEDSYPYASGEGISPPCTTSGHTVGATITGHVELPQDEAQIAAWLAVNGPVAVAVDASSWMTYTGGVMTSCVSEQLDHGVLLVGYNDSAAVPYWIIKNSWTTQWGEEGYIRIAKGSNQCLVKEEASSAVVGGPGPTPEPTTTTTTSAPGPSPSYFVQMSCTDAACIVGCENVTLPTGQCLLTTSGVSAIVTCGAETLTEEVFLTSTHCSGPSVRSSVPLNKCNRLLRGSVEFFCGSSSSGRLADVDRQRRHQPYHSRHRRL
#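 Detergent-free condition (0.00005% Triton X-100) in acetate buffer pH 5.5 with DTT. 1.5 nM enzyme and compound were pre-mixed 15 min, then 2 uM Z-FR-AMC substrate added; reaction progress from fluorescence change between first and third reads (60 s).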
# Cruzain Triton = qHTS Assay for Promiscuous and Specific Inhibitors of Cruzain (with detergent); hit rate 0.43% among 200,000; AID 1478, 2009; Potency, µM, usual class: inhibitors; purified cruzain, Z-FR-AMC fluorescence, 0.01% Triton; note: nearly all actives have a fitted effect of over 40% in size
#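 Read-out: AMC fluorescence (360 nm excitation, 450 nm emission), four reads over 2 min, first-to-third difference used. Conditions: cruzain 1.5 nM, Z-FR-AMC 2 uM, pH 5.5 acetate, 5 mM DTT, 0.01% Triton X-100.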
# Hits are given with their value; n = inactive; u = inconclusive; ! = repeats disagree. Only some compounds are listed: those with a hit (about 2.5% of all), similar ones and a draw of the others. Calls come from the whole dose curve; as a rule, active = well fitted curve in the direction sought with a large enough effect; inconclusive = small, poorly fitted or top-dose-only effect, or another doubt; inactive = no such curve, though single readings can be large; an effect the other way counts as inactive or inconclusive.
SMILES,Cruzain noTriton,Cruzain Triton
COc1cc(C(=O)ON=C2C=C(C)C(=O)C(C)=C2)cc(OC)c1OC,u,3.55µM
O=C1OCCN1C(=O)[C@H]1[C@H](c2ccc(F)cc2)C(c2ccc(F)cc2)=NN1c1ccccc1,u,n
CC(C)(C)c1cc[n+](/C(C(=S)NC2CC2)=C(/[O-])c2ccc(Cl)s2)cc1,n,n
O=C(Nc1nnc(C2CC2)s1)c1cc2c(s1)CCCCCC2,6.3µM,n
Cc1cccc(-c2cc(C(=O)Nc3ccc4c(c3)OCCO4)c3ccccc3n2)c1,32µM,n
O=C(Cn1cnc2c(cnn2-c2ccc(F)cc2)c1=O)NCC1CCCO1 (configuration not stated),n,n
COc1ccc(C)cc1NC(=O)CSc1ncc2c(n1)-c1ccc(Cl)cc1N(Cc1ccccc1)S2(=O)=O,3.2µM,n
O=C(c1cc(C(=O)NCc2ccccc2)c(=O)n(Cc2ccccc2)c1)c1cc(Br)ccc1O,4µM,n
CSCCC(NS(=O)(=O)c1ccc2c(c1)oc(=O)n2C)C(=O)N1CCN(c2cc(Cl)ccc2C)CC1 (configuration not stated),n,n
CCOC(=O)C1=C(c2ccccc2)N=c2s/c(=C\c3cccc(O)c3)c(=O)n2C1c1cccs1 (configuration not stated),n,n
COc1ccc(CCNc2nc(-c3sc(C)nc3C)cs2)cc1OC,u,n
Cc1nc2cccc([N+](=O)[O-])c2n1CCCN(C)C,n,n
COc1ccc(C)cc1N(C(=O)c1ccccc1F)c1nc2ccccc2s1,1.6µM,n
NC(=S)N/N=C/c1coc2c(ccc3ccccc32)c1=O,0.63µM,u
COc1ccc(N=C2NC(=O)S/C2=C\c2ccc(N(C)C)cc2)cc1,u,n
COc1ncc2nc(-c3cccs3)c(=O)n(C)c2n1,n,n
CCOc1ccccc1CNC(=O)c1cccc(NC(=O)c2nsc3ccccc23)c1,u,n
Cc1ccc(-c2csc(Cc3nc(-c4cc5ccccc5oc4=O)cs3)n2)cc1,6.31µM,n
COc1cc(/C=C(\C#N)c2nc3ccc(C)cc3[nH]2)ccc1OC(C)C,n,n
COc1cc(/C=N/NC(=S)Nc2cccc(S(=O)(=O)N(C)C)c2)ccc1O,n,n
COc1ccc(-c2nc(C(=O)Nc3cccc(C(C)=O)c3)nn2-c2ccc(Cl)cc2)cc1,n,n
C/C(=N/NS(=O)(=O)c1ccc(C)cc1)c1cccc(NC(=O)c2cccc(Cl)c2)c1,n,n
Cc1[nH]c2ccccc2c1/C=N/Nc1ccc([N+](=O)[O-])cc1,25µM,n
CCOc1ccc(CCNC(=O)CCCn2c(=O)c3cccn3c3cccnc32)cc1,n,n
Cc1ccc(NC(=O)C2CCC(CNS(=O)(=O)c3ccc4c(c3)CCCC(=O)N4)CC2)cc1F (configuration not stated),n,n
SMILES,Cruzain noTriton,Cruzain Triton
COc1ccc(/C=N/NC(=O)COc2ccccc2-c2ccccc2)cc1,n,n
CCOc1ccc(C(=O)N/N=C/c2ccccc2[N+](=O)[O-])cc1,n,n
Cc1ccc(C(=O)N/C(=C/c2ccco2)C(=O)OCN2C(=O)c3ccccc3C2=O)cc1,0.398µM,0.355µM
O=C(CSc1nc2c(c(=O)[nH]1)CCC2)Nc1cccc(Cl)c1,n,n
CCCCNC(=O)CC1C(=O)N(Cc2ccccc2)C(C)c2nc3ccccc3n21 (configuration not stated),13µM,n
COc1ccccc1NC(=O)CSc1nc2ccccc2c2nc(-c3ccccc3)nn12,n,n
CN(C)c1ncc2ncc(=O)n(C[C@H]3CCCO3)c2n1,n,n
CCc1nnc(NC(=O)CN2C(=O)/C(=C/c3cc(OC)c(OC)c(OC)c3)SC2=S)s1,n,u
CCCCn1c(SCc2nc3ccccc3s2)nc2ccccc2c1=O,n,n
O=C(CN1C(=O)/C(=C\C=C\c2ccccc2)SC1=S)Nc1ccc(F)cc1,6.3µM,n
CCNc1ncc2nc(C)c(=O)n(C[C@H]3CCCO3)c2n1,u,20µM
Nc1nnc(CC(=O)N/N=C/c2ccc(-c3ccccc3)o2)s1,n,n
CCCCOc1cccc(C(=O)N(Cc2ccc(C)o2)c2ccccn2)c1,n,n
COc1cc2ccccc2cc1C(=O)N1CCN(c2nc3ccc(F)cc3s2)CC1,n,n
CN1CCN(c2ccccc2NC(=O)c2ccc(-c3ccc(Cl)cc3Cl)o2)CC1,n,n
ClCCl,n,n
COc1cc(Cl)c(C)cc1NC(=O)Cn1cc(S(=O)(=O)N2CCN(c3ccccc3F)CC2)c2ccccc2c1=O,n,n
CCCCCC1=C2CNC(CCC)(C(=O)OC)C=C2C(C)C1=O (configuration not stated),n,n
COc1ccc(OC)c(S(=O)(=O)NCC(c2cccs2)S(=O)(=O)c2ccc(F)cc2)c1 (configuration not stated),n,n
c1ccc(-c2nnc(CN3CCN(c4ccccn4)CC3)o2)cc1,n,n
Nc1nc(SCc2ccccc2[N+](=O)[O-])c2[nH]cnc2n1,n,n
CCOc1ccc2nc(N/C(N)=N/C(=S)Nc3cccc(C)c3)nc(C)c2c1,32µM,n
CSc1cccc(NC(=O)N2CCN(S(=O)(=O)c3ccc4c(ccn4C)c3)CC2)c1,u,n
CCCCOc1ccc(NC(=S)Nc2cc(C)nc(SCCCC)n2)cc1,25µM,n
COc1ccccc1NC(=O)C1=C(C)Nc2c(C(=O)Nc3cccc(C)c3)cnn2C1c1ccccc1C (configuration not stated),u,n
SMILES,Cruzain noTriton,Cruzain Triton
CC(C)C(NC(=O)OCc1ccccc1)C(=O)O (configuration not stated),n,n
COc1cc(C2C=C(C(=O)O)Nc3ncnn32)ccc1O (configuration not stated),n,n
COC(=O)COc1ccc2oc(-c3ccc(OC)cc3)cc(=O)c2c1,n,n
Fc1ccccc1OCc1nc(-c2ccc(-n3cccc3)cc2)no1,n,n
COc1ccccc1[C@@H]1C(c2ccc(F)cc2)=NN(c2ccc(Br)cc2)[C@H]1C(=O)N1CCOC1=O,25.1µM,n
C=C(C)c1ccccc1 (tested in a mixture with another compound),n,n
c1ccc2oc(C3=NNC(=NC4CC4)SC3)cc2c1,16µM,n
O=C(COc1ccc2ccccc2c1Br)NC(=S)Nc1cccc(CO)c1,32µM,n
O=C1/C(=C/c2cccnc2)SC(=S)N1c1ccccc1,n,n
COc1ccc(Cl)cc1C(=O)NNC(=S)NC(=O)c1cc(-c2ccccc2)nc2ccccc12,3.2µM,n
COc1ccc(Cl)cc1NC(=O)c1nc(S(C)(=O)=O)ncc1N(Cc1ccc(C)cc1)Cc1ccco1,u,n
CCCCC(CC)CNC(=O)c1ccc(Cn2c(=O)[nH]c3cc(OC)c(OC)cc3c2=O)cc1 (configuration not stated),n,n

# Compound activity: PubChem, National Center for Advancing Translational Sciences (NCATS)
